Experiment [1] is described as follows: qHTS assay for small molecule agonists of the p53 signaling pathway (AID 651631; calls by dose curve; note: nearly all actives have a fitted effect of over 15% in size). The settings on record: HCT-116 p53RE-bla reporter, beta-lactamase FRET ratio, 16 h; series mostly up to 73.3 µM. Summed up: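 HCT-116 cells carrying a stable p53 response element–beta-lactamase reporter were plated, rested 5 h at 37 °C, then exposed to compound in DMSO for 16 h at 37 °C; reporter activity was read as FRET substrate fluorescence after 2 h at room temperature.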
A general note: qHTS replaces the single test concentration by a dilution series.

Experiment [2] can be described thus: qHTS assay for small molecules that induce genotoxicity in human embryonic kidney cells expressing luciferase-tagged ATAD5 (AID 651632). Note: nearly all actives have a fitted effect of over 15% in size. The settings on record: HEK293T ATAD5-luciferase induction, 16 h; series mostly up to 83.3 µM. The method, boiled down: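 A rise in luciferase signal from ATAD5-tagged HEK293T cells marks genetic stress. Cells were exposed to compounds for 16 hr at 37C, 5% CO2, then luciferase was quantified after a 30 min room-temperature incubation with Amplite.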

The nature of experiment [3]: qHTS assay for small molecule agonists of the p53 signaling pathway - cell viability (AID 651633; calls by dose curve; note: nearly all actives have a fitted effect of over 30% in size). Conditions: p53RE-bla HCT-116 viability, ATP luminescence, 16 h; series mostly up to 83.3 µM. Summed up:
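p53RE-bla cells, seeded at 4,000 per well and rested 5 h at 37 C/5% CO2, received compounds in DMSO for 16 h at 37 C. CellTiter-Glo was then added, and luminescence was read after 30 min at room temperature to gauge cytotoxicity.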

The nature of experiment [4]: qHTS assay for small molecules that induce genotoxicity in human embryonic kidney cells expressing luciferase-tagged ATAD5 - cell viability (AID 651634; calls by dose curve; note: nearly all actives have a fitted effect of over 25% in size; note: potency is the fitted concentration of half-maximal effect). Conditions: HEK293T ATAD5-luc cells viability, CellTiter-Fluor, 15.5 h; series mostly up to 83.3 µM. The method, boiled down:
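Cytotoxicity counter-readout: after 15.5 hr compound treatment at 37C, live-cell protease activity in ATAD5-luciferase HEK293T cells measured by CellTiter-Fluor fluorescence, 30 min development at 37C.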

Experiment [5] can be described thus: qHTS assay for small molecule disruptors of the mitochondrial membrane potential - cell viability (AID 720634; calls by dose curve;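 note: human HepG2 liver cancer cells; nearly all actives have a fitted effect of over 20% in size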). The settings on record: HepG2 viability, ATP luminescence (CellTiter-Glo), 1 h; series mostly up to 83.2 µM. Summed up: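 Cytotoxicity was quantified from ATP content by CellTiter-Glo luminescence in the same wells as the MMP dye read-out. HepG2 (2,000 cells/well) were plated overnight and exposed to compounds for 1 hr at 37 C.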

Experiment [6] can be described thus: qHTS assay for small molecule disruptors of the mitochondrial membrane potential (AID 720635). Note: potency is the fitted concentration of half-maximal effect. Conditions: HepG2 mitochondrial membrane potential, Mito-MPS dye ratio; series mostly up to 83.2 µM. Summed up: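 HepG2 cells (2,000/well) attached overnight at 37C, then took compound for 1 hr at 37C, 5% CO2. Mito-MPS dye was added for 30 min; fluorescence was read at 490/535 nm (monomers) and 540/590 nm (aggregates).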

Experiment [7] is described as follows: qHTS assay to test for compound auto fluorescence at 590 nm (red) in HepG2 cells (AID 720674). Conditions: HepG2 autofluorescence, red 540/590 nm, 1 h; series mostly up to 91.3 µM. Summed up: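 Intrinsic compound fluorescence in the red window (Ex/Em 540/590 nm) is measured in attached HepG2 cells exposed for 1 hr, DMSO vehicle as baseline, benchmarked to Rose Bengal sodium.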

Experiment [8] in a line: qHTS assay to test for compound auto fluorescence at 535 nm (green) in HepG2 cells (AID 720675). Conditions: green autofluorescence 485/535 nm, 1 h; series mostly up to 91.3 µM.
Experiment [9] is described as follows: qHTS assay to test for compound auto fluorescence at 460 nm (blue) in HEK293 cells (AID 720678). The settings on record: blue autofluorescence 405/460 nm; series mostly up to 91.3 µM. Summed up: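 HEK293 cells (2,000 per well, medium with 10% dialyzed FBS) attached for 4-5 hr at 37C, then received compound and stood overnight at 37C, 5% CO2. Blue fluorescence was read at Ex/Em 405/460 nm and expressed relative to triamterene.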

Experiment [10] in a line: qHTS assay to test for compound auto fluorescence at 590 nm (red) in HEK293 cells (AID 720679). Conditions: red autofluorescence 540/590 nm; series mostly up to 91.3 µM. Summed up: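 HEK293 cells (2,000/well, medium with 10% dialyzed FBS) attached for 4-5 hr at 37C, received 23 nL compound and were incubated overnight at 37C, 5% CO2. Red fluorescence was then read at 540/590nm Ex/Em, referenced to Rose Bengal sodium.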

A number with no mark means an inactive call. Results filed as inconclusive are left out. Calls of active or inactive are those of the source. Unless noted, calls come from the whole dose curve; as a rule, active = well fitted curve in the direction sought with a large enough effect in the repeat runs; inconclusive = weak or mixed curves; inactive = no such curve, though single readings can be large; an effect the other way counts as inactive or inconclusive.

For `CC(C)C(O)C(C)(C)CO` (stereo unspecified), the Potency entry in [1], in experiment [2], in experiment [3], in experiment [4], in experiment [6] and in experiment [9] was “inactive” in each case. Besides, the outcome in experiment [5], in experiment [7], in [8] and in experiment [10] was inactive.

In the case of `CCN(CC)CCNC(=O)c1cc(Cl)c(N)cc1OC`, the Potency result in experiment [1], in experiment [2], in experiment [3], in experiment [4] and in experiment [6] was “inactive” each time. For the same molecule, the outcome in experiment [5], in experiment [7], in [8] and in experiment [10] was inactive.

Turning to `Nc1nc(-c2ccc([N+](=O)[O-])cc2)cs1`, the Potency entry in experiment [1], in experiment [2], in experiment [3], in [4] and in experiment [9] was “inactive” throughout. The outcome in experiment [5], in [7], in [8] and in experiment [10] was inactive. Further, the Potency in experiment [6] was 3.1 µM (active).

On to `CC[C@H]1OC(=O)[C@H](C)[C@@H](O[C@H]2C[C@@](C)(OC)[C@@H](O)[C@H](C)O2)[C@H](C)[C@@H](O[C@@H]2O[C@H](C)C[C@H](N(C)C)[C@H]2O)[C@](C)(O)C[C@@H](C)C(=O)[C@H](C)[C@@H](O)[C@]1(C)O`, for which the Potency entry in experiment [1], in experiment [2], in experiment [3], in experiment [4], in [6] and in experiment [9] was “inactive” in each case. In addition, the call in experiment [5], in experiment [7] and in experiment [10] was inactive.

Turning to `CC(=O)OCC(C)C`, the Potency result in experiment [1], in [2], in [3], in [4], in experiment [6] and in [9] was “inactive” in each case. Further, the call in [5], in experiment [7], in experiment [8] and in experiment [10] was inactive.

`CCC1CCC(CCC(=O)O)C1` (stereo unspecified): the Potency entry in experiment [1], in experiment [2], in experiment [3], in experiment [4], in [6] and in [9] was “inactive” throughout. For the same molecule, the outcome in experiment [5], in experiment [7] and in [10] was inactive.

With `Nc1ccc(NC(=O)c2ccc(N)cc2)cc1`, the Potency result in [1], in [2], in experiment [3], in experiment [4] and in [9] was “inactive” each time. Further, the molecule was classed as inactive in [5], in experiment [7], in experiment [8] and in experiment [10]. The Potency in experiment [6] is 1.37 µM (active).

As to `CCC(C)(C)C(=O)O`, the Potency result in [1], in experiment [2], in experiment [3], in [4] and in [9] was “inactive” throughout. For the same molecule, the result in experiment [5], in [7], in [8] and in [10] was inactive.

For the molecule `ClC1=C(Cl)C1(Cl)Cl`, the Potency result in [1], in experiment [2], in experiment [3], in experiment [4], in experiment [6] and in [9] was “inactive” each time. In addition, the molecule was classed as inactive in [5], in [7], in experiment [8] and in experiment [10].

Consider `Cc1c[nH]c2ccccc12`, for which the Potency result in experiment [1], in experiment [2], in experiment [3], in experiment [4], in experiment [6] and in experiment [9] was “inactive” each time. Further, the result in experiment [5], in experiment [7], in experiment [8] and in experiment [10] was inactive.

As for `c1ccc2sc(SSc3nc4ccccc4s3)nc2c1`, the Potency result in experiment [1], in [2], in experiment [3], in experiment [4] and in experiment [6] was “inactive” each time. In addition, the molecule was classed as inactive in experiment [5], in experiment [7], in experiment [8] and in experiment [10].

With `O=C1c2ccccc2C(=O)c2c(O)ccc(O)c21`, the Potency entry in [1], in experiment [2], in experiment [3] and in experiment [9] was “inactive” in each case. Also, the Potency in experiment [4] was 54.5 µM (active); in experiment [6], 3.06 µM (active). Moreover, the molecule was classed as inactive in [5], in experiment [7], in experiment [8] and in [10].

With `C=CC(=O)O`, the Potency entry in experiment [1], in [2], in [3], in [4], in experiment [6] and in experiment [9] was “inactive” in each case. Moreover, the outcome in experiment [5], in experiment [7], in experiment [8] and in experiment [10] was inactive.

Consider `CSSc1ccoc1C`, for which the Potency result in experiment [1], in [2], in experiment [3] and in experiment [4] was “inactive” in each case. Also, the molecule was classed as inactive in [5], in experiment [7], in experiment [8] and in [10].

Turning to `CC(=O)c1ccc[nH]1`, the Potency result in [1], in [2], in [3], in experiment [4], in experiment [6] and in experiment [9] was “inactive” each time. Moreover, the molecule was called inactive in experiment [7] and in experiment [10].

For `CC(=O)OCC(=O)[C@@]1(OC(C)=O)[C@@H](C)C[C@H]2[C@@H]3C[C@H](F)C4=CC(=O)C=C[C@]4(C)[C@@]3(F)[C@@H](O)C[C@@]21C`, the Potency result in [1], in experiment [2], in [3] and in [4] was “inactive” throughout. In addition, the molecule was called inactive in experiment [5], in [7], in [8] and in experiment [10].

For the molecule `[Cl][Nd]([Cl])[Cl]`, the Potency result in experiment [1], in experiment [2], in experiment [3], in experiment [4] and in experiment [9] was “inactive” each time. Also, the molecule was classed as inactive in experiment [7], in experiment [8] and in [10].

Consider `CC1=CC[C@@]23C[C@@H]1C(C)(C)[C@@H]2CC[C@H]3C`, for which the Potency entry in experiment [1], in [2], in [3], in experiment [4] and in [9] was “inactive” each time. The molecule was called inactive in experiment [5], in experiment [7] and in [10].

Regarding `CCCCCCC(CO)CCCC` (stereo unspecified), the Potency entry in experiment [1], in experiment [2], in [3], in experiment [4] and in [9] was “inactive” each time. Also, the molecule was called inactive in experiment [5], in [7] and in [10].

As for `CCCCCCC(O)CCOC(C)=O` (stereo unspecified), the Potency result in experiment [1], in experiment [2], in experiment [3], in experiment [4] and in experiment [9] was “inactive” in each case. Besides, the outcome in experiment [5], in experiment [7] and in [10] was inactive.

With `Cc1cccc2sc(N)nc12`, the Potency entry in [1], in experiment [2], in experiment [3], in experiment [4] and in [9] was “inactive” throughout. The result in experiment [5], in [7], in experiment [8] and in experiment [10] was inactive.

For `COc1ccc(C(=O)NCc2ccc(OCCN(C)C)cc2)cc1OC`, the Potency entry in [1], in experiment [2], in [3], in experiment [4], in experiment [6] and in [9] was “inactive” throughout. Besides, the outcome in experiment [7], in experiment [8] and in [10] was inactive.

For `CC(=O)C(C)=O`, the Potency entry in experiment [1], in [2], in experiment [3], in [4] and in experiment [9] was “inactive” throughout. For the same molecule, the result in experiment [7], in experiment [8] and in experiment [10] was inactive.

Consider `CCCCCCCC(=O)OCCCCCC`, for which the Potency result in [1], in [2], in experiment [3], in experiment [4], in experiment [6] and in experiment [9] was “inactive” each time. In addition, the outcome in [7], in [8] and in experiment [10] was inactive.
